# Laboratory results from PubChem BioAssay AID1626 (SRMLSC, 2009).
# Out of some 220,000 compounds screened, about 2,000 (0.91%) were called active. Roughly 2% stayed inconclusive and do not appear here. Rule as the data show it: inconclusive = inhibition above about 80% without an active follow-up result; inactive = below that; test concentration not stated here. These entries were drawn from the full list. Entries with a potency or affinity are not part of this list.
# Assay: M. tuberculosis H37Rv growth inhibitors, H37Rv strain (AID 1626);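 also: bacteria incubated seven days before Alamar blue readout; 0% = bacteria only wells and 100% = bacteria with antibiotic wells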
# Settings: hits give high values, concentration not given here
row,Structure (SMILES),inhibition
1,CC(C)C(NS(=O)(=O)c1cccs1)C(=O)N(C)Cc1ccccc1 (configuration not stated),-0.19% (inactive)
2,Cc1cc(NC(=O)CSc2nnc(C3CC3)n2N)c([N+](=O)[O-])cc1C,-1.15% (inactive)
3,CCCCCCCCCn1c2c(c(=N)c3c1CCC3)CCC2,56.5% (inactive)
4,CCCCn1c2c(c(=N)c3c1CCC3)CCC2,-7.84% (inactive)
5,CCCCCCCn1c2c(c(=N)c3c1CCC3)CCCC2,13.8% (inactive)
6,CCCCCCn1c2c(c(=N)c3c1CCC3)CCC2,1.15% (inactive)
7,CCCCCCCn1c2c(c(=N)c3ccccc31)CCC2,9.19% (inactive)
8,CCCCCn1c2c(c(=N)c3ccccc31)CCC2,7.75% (inactive)
9,COC(=O)Cc1c(O)ccn(C2CC2)c1=O,-1.41% (inactive)
10,CC(C)C(NS(=O)(=O)c1cccs1)C(=O)NCc1ccccc1Cl (configuration not stated),-0.44% (inactive)
11,Cn1c(SCC(=O)N2CCCc3ccccc32)nnc1-c1cccs1,11.9% (inactive)
12,COc1cc(NC(=O)c2ccccc2)c(OC)cc1NC(=O)CN1CCCCC1,25.5% (inactive)
13,COc1cc(NC(=O)c2ccc(Cl)cc2)c(OC)cc1NC(=O)CN1CCOCC1,-0.92% (inactive)
14,Cc1cc(NC(=O)c2cc(-c3ccccc3)on2)no1,-3.83% (inactive)
15,CCOC(=O)CC(=O)CSc1nc(C)cc(-c2cccnc2)c1C#N,0.1% (inactive)
16,CN(C)CCCNc1nc2sc3c(c2c(=O)n1CCc1ccccc1)CCCCC3,76.4% (inactive)
17,CCn1c(=O)n(CCc2ccccc2)c(=O)c2c3c(sc21)CCCC3,0.77% (inactive)
18,CN(C)CCCn1c(=O)n(Cc2ccco2)c(=O)c2c3c(sc21)CCCCC3,-6.11% (inactive)
19,O=c1c2c3c(sc2nc(NCCO)n1CCc1ccccc1)CCCCC3,5.74% (inactive)
20,CC1=C(C(=O)Nc2ccccc2)C(c2ccccn2)n2nc(CCCO)nc2N1 (configuration not stated),2.92% (inactive)
21,Cn1c(Sc2ccc(C(F)(F)F)cc2[N+](=O)[O-])nnc1-c1ccccc1,0.5% (inactive)
22,CCc1ccc(CNCc2cccs2)cc1,-12.3% (inactive)
23,CCc1nc(NCCc2ccccn2)c2nnn(Cc3ccccc3F)c2n1,7.39% (inactive)
24,CCN1CCN(CCCNC(=O)c2ccc(/C=C3/Sc4ccccc4N(Cc4ccccc4F)C3=O)cc2)CC1,1.17% (inactive)
25,CN1CCN(CCCNC(=O)c2ccc(/C=C3\Sc4ccccc4N(Cc4ccccc4F)C3=O)cc2)CC1,33.6% (inactive)

row,Structure (SMILES),inhibition
1,NC(N)=NS(=O)(=O)c1ccc(NC(=S)NC(=O)/C=C/c2cccs2)cc1,3.44% (inactive)
2,CCOC(=O)c1c(-c2ccncc2)csc1N,9.94% (inactive)
3,c1cc(-c2ccncc2)ccn1,2.83% (inactive)
4,O=C(NC(=S)Nc1ccccc1[N+](=O)[O-])c1ccccc1Cl,-1.52% (inactive)
5,O=C(Nc1ccccc1)OCCCc1ccccc1,5.86% (inactive)
6,COc1ccc(C2C=C(C34CC5CC(CC(C5)C3)C4)NC(=S)N2)cc1 (configuration not stated),1.23% (inactive)
7,COC(=O)CSc1nc2cc(C)ccc2cc1C#N,-2.11% (inactive)
8,COC(=O)CSc1[nH]c(=O)cc(C)c1C#N,-7.37% (inactive)
9,COC(=O)c1sc2ccccc2c1N,2.95% (inactive)
10,COC(=O)CSc1nc(-c2cccs2)ccc1C#N,-2.21% (inactive)
11,COC(=O)CSc1nc(C)cc(C)c1C#N,-8.05% (inactive)
12,COC(=O)c1sc2cnccc2c1N,-1.77% (inactive)
13,COc1cc(SC)ccc1C(=O)OCC(=O)NC1CC1,2.29% (inactive)
14,CCOC(=O)CSc1snnc1C,-2.01% (inactive)
15,CN(c1ccccc1)S(=O)(=O)c1cccc(Cl)c1Cl,-4.92% (inactive)
16,c1ccc(-c2ccnc3nc(N4CCN(c5ccccc5)CC4)nn23)cc1,6.16% (inactive)
17,c1ccc(Oc2ccc(-c3ccnc4nc(N5CCN(c6ccccc6)CC5)nn34)cc2)cc1,20.8% (inactive)
18,CNC(=S)NNC(=O)c1sccc1OCc1ccc(Cl)cc1Cl,-2.33% (inactive)
19,N#CC1CCN(c2ncccc2[N+](=O)[O-])CC1,-9.15% (inactive)
20,COc1ccc(OC)c(-c2cc(C3CCN(c4ncccc4[N+](=O)[O-])CC3)[nH]n2)c1,-8.76% (inactive)
21,Cc1nnc(SCc2nc3ccccc3c(=O)n2-c2ccccc2Cl)n1N,2.11% (inactive)
22,Cc1cccc(C)c1NC(=O)c1c(C)nn(-c2ccccc2)c1Cl,-2.35% (inactive)
23,CCN(CC)C(=O)Oc1ccnc2cc(Cl)ccc12,2.84% (inactive)
24,O=C(O)CSc1ccnc2cc(Cl)ccc12,3.22% (inactive)
25,O=C(COc1ccccc1Cl)Nc1ccc2c(c1)OCCO2,5.61% (inactive)

row,Structure (SMILES),inhibition
1,CCc1ccccc1NC(=O)c1cc(C2CC2)on1,8.45% (inactive)
2,COC(=O)c1ccccc1NC(=O)c1cc(C2CC2)on1,4.32% (inactive)
3,COc1ccc(-c2csc(N3C(=O)C4C5c6ccccc6C(c6ccccc65)C4C3=O)n2)cc1 (configuration not stated),49% (inactive)
4,CCc1c(C#N)c(SCCC(=O)Nc2ccc(F)cc2)nc2c1C(=O)CC(C)(C)C2,6.22% (inactive)
5,O=C(c1c(F)cccc1F)N1CCCC1,-1.31% (inactive)
6,O=C(NC1CC1)c1cc2c(F)cccc2s1,-6.42% (inactive)
7,COc1ccc(C(=O)OC(C(=O)c2ccc(C)cc2)c2ccccc2)cc1 (configuration not stated),9.22% (inactive)
8,C/C(=N/NC(=O)c1cc(-c2ccc(Cl)s2)[nH]n1)c1ccco1,40.6% (inactive)
9,CC1(C)CC(=O)C=C(c2cccc3c2oc2ccccc23)C1,8.8% (inactive)
10,COC(=O)[C@@H]1C[C@H]1[C@@H](NS(=O)(=O)c1ccccc1)c1ccccc1,-5.22% (inactive)
11,C/C(=N\N=C(/N)SC1CC(=O)N(c2ccc(Cl)cc2)C1=O)c1cccs1 (configuration not stated),64.5% (inactive)
12,C/C(=N\N=C(/N)SC1CC(=O)N(c2ccccc2)C1=O)c1cccs1 (configuration not stated),3.4% (inactive)
13,CN(C(=O)COC(=O)/C=C/c1ccc2ccccc2n1)C1CCS(=O)(=O)C1 (configuration not stated),14.9% (inactive)
14,COC(=O)CNC(=O)COC(=O)/C=C/c1ccc2ccccc2n1,61.8% (inactive)
15,CC(O)/C=C/c1ccc2ccccc2n1 (configuration not stated),10.2% (inactive)
16,O=C(O)/C=C/c1ccc2ccccc2n1,-1.78% (inactive)
17,COc1cc(NC(=O)C2CC(=O)NC3=C2C(=O)CCC3)cc(OC)c1 (configuration not stated),-7.6% (inactive)
18,CC(=O)O[C@]1(c2ccccc2)CCN(C)[C@H]2CCCC[C@@H]21,-5.42% (inactive)
19,Cc1ccc(Cn2nnc3c(=O)n(CC(=O)c4ccccc4)cnc32)cc1,4.84% (inactive)
20,CC(=O)N1C(=O)N(C)C2C1N(C)C(=O)N2C(C)=O (configuration not stated),-8.79% (inactive)
21,C=CCOC(=O)C1=C(C)NC(=S)C(C#N)(CC=C)C1c1ccccc1Cl (configuration not stated),-0.05% (inactive)
22,Cc1ccc(S(=O)(=O)/N=C(\N)Nc2nc(C)c3ccccc3n2)cc1,9.4% (inactive)
23,Cc1ccc2c(C)nc(N/C(N)=N/S(=O)(=O)c3ccc([N+](=O)[O-])cc3)nc2c1,13% (inactive)
24,CCCOc1ccc(N2C(=O)CC(SC(=N)N3N=C(c4ccccc4)CC3c3ccccc3)C2=O)cc1 (configuration not stated),75.6% (inactive)
25,CCN(CC)S(=O)(=O)c1ccc(NC(=O)C(C)N(c2ccccc2)S(C)(=O)=O)cc1 (configuration not stated),-1.18% (inactive)

row,Structure (SMILES),inhibition
1,COc1ccc(-c2nnc(SCC(=O)NCC3CCCO3)n2C)cc1 (configuration not stated),-4.37% (inactive)
2,CCc1ccc2nc(-c3cccc(C)c3)nc(SCC(=O)NCC3CCCO3)c2c1 (configuration not stated),-13% (inactive)
3,COc1ccc(-c2nnc3ccc(SCC(=O)NCC4CCCO4)nn23)cc1 (configuration not stated),-3.46% (inactive)
4,Cc1cccc(-c2nsc(SCC(=O)Nc3cc(C)on3)n2)c1,70.6% (inactive)
5,Cc1cc(NS(=O)(=O)c2ccccc2)n(-c2ccccc2)n1,-2.44% (inactive)
6,CCC(=O)N1CCc2cc(S(=O)(=O)NCCC(=O)N3CCN(c4ccccn4)CC3)ccc21,-5.78% (inactive)
7,COc1cc(/C=N/NC(=O)COc2ccccc2[N+](=O)[O-])ccc1OC(=O)c1ccco1,4.21% (inactive)
8,Cn1ccnc1SCC(=O)Nc1ccc(Oc2ccccc2)cc1,3.6% (inactive)
9,CCCN1CCN(CCCNC(=O)C2CCN(c3nnc(-n4cccc4)s3)CC2)CC1,-6.41% (inactive)
10,O=C(CSc1nc(-c2ccccc2Cl)ns1)NCc1ccco1,24.3% (inactive)
11,NC(=O)CSc1nc(-c2ccccc2Cl)ns1,-12.5% (inactive)
12,COc1ccc(-n2c(C)cc(SC)c(C(C)=O)c2=S)cc1,1.47% (inactive)
13,CC(Sc1nnnn1-c1ccccc1)C(=O)Nc1ccc(Cl)cn1 (configuration not stated),-7.65% (inactive)
14,CC(Sc1nncn1C)C(=O)Nc1ccc(Cl)cn1 (configuration not stated),4.99% (inactive)
15,Cc1nn(-c2ccccc2)c2c1C(c1ccc(Cl)cc1)N(c1ccccc1)C(=O)N2 (configuration not stated),63.4% (inactive)
16,Cc1nn(-c2ccccc2)c2c1C(c1ccc([N+](=O)[O-])cc1)C(C#N)=C(N)O2 (configuration not stated),-9.83% (inactive)
17,Cc1nn(-c2ccc([N+](=O)[O-])cc2)c2c1C(c1cccc(Br)c1)N1C(=N2)C(=O)Nc2ccccc21 (configuration not stated),73% (inactive)
18,COc1cccc(C2c3c(C)nn(-c4ccc([N+](=O)[O-])cc4)c3N=C3C(=O)Nc4ccccc4N32)c1 (configuration not stated),72.8% (inactive)
19,Cc1c(NC(=O)C(C)OC(=O)COc2cccc3c2OC(C)(C)C3)c(=O)n(-c2ccccc2)n1C (configuration not stated),0.88% (inactive)
20,COCCNC(=O)COC(=O)c1ccc(OCC(=O)Nc2ccccc2OC)c(OC)c1,2.52% (inactive)
21,CCC1(C)CC(C(N)=S)CCO1 (configuration not stated),7.13% (inactive)
22,CCOC(=O)c1ccc(CSc2nnc(C)n2N)o1,1.16% (inactive)
